Source: PubChem BioAssay (NCI)
“And” between values parts separate entries of the source, which are not always exact repeats. Equal entries are not always repeated. About 83,000 compounds went through this panel and 20% of them were active in at least one assay; those are over-represented in the sample as a whole.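 A percent growth of 40 corresponds to 60% growth inhibition; 0 means no net growth; -100 means all cells died. Active threshold: below 10.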 The source made the active and inactive calls.

How the values were obtained:
Assay in all cases: NCI-60 one-dose screen, 48 h (100 = growth as untreated, 0 = no growth, -100 = all killed)
Conditions in all cases: 10 µM unless noted
HCT-15 colon = system: HCT-15 colon
HT29 colon = system: HT29 colon
SNB-75 CNS = system: SNB-75 CNS
SNB-19 CNS = system: SNB-19 CNS
U251 CNS = system: U251 CNS
PC-3 prostate = system: PC-3 prostate
SK-MEL-5 melanoma = system: SK-MEL-5 melanoma
UACC-62 melanoma = system: UACC-62 melanoma
LOX IMVI melanoma = system: LOX IMVI melanoma
SK-MEL-28 melanoma = system: SK-MEL-28 melanoma

Measured: growth

COc1ccc(N=Nc2c(N)nn3c(-c4cc5cc(Br)ccc5oc4=O)ccnc23)cc1
active: SNB-75 CNS -14.8% | SNB-19 CNS 2.33% | U251 CNS -12.3% | SK-MEL-5 melanoma -14.2%
inactive: HCT-15 colon 29.9% | HT29 colon 32.9% | PC-3 prostate 44.9% | UACC-62 melanoma 30.7% | LOX IMVI melanoma 26.4% | SK-MEL-28 melanoma 28.8%

CSc1ccc(OCc2nc3ccccc3n2-c2cccc(NS(C)(=O)=O)c2)cc1
inactive: HCT-15 colon 115% and 93.4% | HT29 colon 109% and 110% | SNB-75 CNS 79.6% and 68.9% | SNB-19 CNS 102% and 85.6% | U251 CNS 104% and 76.9% | PC-3 prostate 80.5% and 93.4% | SK-MEL-5 melanoma 98% and 104% | UACC-62 melanoma 86.1% and 100% | LOX IMVI melanoma 88.9% | SK-MEL-28 melanoma 119% and 99.1%

COc1ccc(-c2nc3ccccc3n2CC(=O)N=Nc2c(O)[nH]c3ccc(Br)cc23)cc1
inactive: HCT-15 colon 58.1% | HT29 colon 45.4% | SNB-75 CNS 66.8% | SNB-19 CNS 89.3% | U251 CNS 105% | PC-3 prostate 76.7% | SK-MEL-5 melanoma 67.4% | UACC-62 melanoma 72.1% | LOX IMVI melanoma 74.4% | SK-MEL-28 melanoma 97.8%

S=C(Nc1ccccc1)Nc1ccc(OCc2nc3ccc(Cl)cc3[nH]2)cc1
inactive: HCT-15 colon 67.9% | HT29 colon 105% | SNB-75 CNS 89.4% | SNB-19 CNS 89.1% | U251 CNS 82.6% | PC-3 prostate 77.8% | SK-MEL-5 melanoma 82.8% | UACC-62 melanoma 77.3% | LOX IMVI melanoma 36.3% | SK-MEL-28 melanoma 87.9%

COc1ccc(N=Nc2c(N)nn3c(-c4ccc([N+](=O)[O-])cc4)ccnc23)cc1
inactive: HCT-15 colon 101% | HT29 colon 96.3% | SNB-75 CNS 85.4% | SNB-19 CNS 108% | U251 CNS 107% | PC-3 prostate 101% | SK-MEL-5 melanoma 94.2% | UACC-62 melanoma 94.5% | LOX IMVI melanoma 99.9% | SK-MEL-28 melanoma 101%

COc1ccc(C2=Nc3c(N)nc(N)nc3NC(c3ccc(Oc4nc(Nc5ccc(F)cc5)nc(N(C)C)n4)c(OC)c3)C2)cc1 (stereo not given)
inactive: HCT-15 colon 48.7% | HT29 colon 46.4% | SNB-75 CNS 51% | SNB-19 CNS 76.5% | U251 CNS 65.3% | PC-3 prostate 49.1% | SK-MEL-5 melanoma 51.5% | UACC-62 melanoma 98.3% | LOX IMVI melanoma 63.1% | SK-MEL-28 melanoma 93.2%

COC(=O)c1cc(C(=O)C(C)(C)C)n2c3ccccc3c3ccccc3c12
inactive: HCT-15 colon 65.6% | HT29 colon 99.4% | SNB-75 CNS 84.1% | SNB-19 CNS 109% | U251 CNS 97% | PC-3 prostate 59.2% | SK-MEL-5 melanoma 88.6% | UACC-62 melanoma 66.7% | LOX IMVI melanoma 91.1% | SK-MEL-28 melanoma 99.2%

COC(=O)c1cccc(Oc2ccc(NC(=O)Nc3cc(C(F)(F)F)ccc3F)cc2)c1
inactive: HCT-15 colon 62% | HT29 colon 62.9% | SNB-19 CNS 10.7% | U251 CNS 40.4% | PC-3 prostate 69.9% | SK-MEL-5 melanoma 94.5% | UACC-62 melanoma 69.6% | LOX IMVI melanoma 79.5% | SK-MEL-28 melanoma 88.7%
active: SNB-75 CNS -34.1%

Cc1cccc(NCC(=O)N2CCN(c3ncnc4c3cnn4-c3ccccc3)CC2)c1
inactive: HCT-15 colon 72.9% | HT29 colon 83.5% | SNB-75 CNS 53.5% | SNB-19 CNS 88.9% | U251 CNS 87.1% | PC-3 prostate 70% | SK-MEL-5 melanoma 37.5% | UACC-62 melanoma 34.6% | LOX IMVI melanoma 53.8% | SK-MEL-28 melanoma 59%

Cc1ccc(-c2cc(C(=O)N=Nc3c(O)[nH]c4ccc(F)cc34)c3ccccc3n2)cc1
inactive: HT29 colon 36.3% | SNB-75 CNS 56.7% | SNB-19 CNS 41.9% | PC-3 prostate 77.6% | SK-MEL-5 melanoma 59.2% | UACC-62 melanoma 59.9% | SK-MEL-28 melanoma 14.5%
active: HCT-15 colon 7.85% | U251 CNS -30.9% | LOX IMVI melanoma 1.93%

Cn1cc(Nc2ncnc(-c3ccc(N4CCCC4)c(C#N)c3)n2)cn1
inactive: HCT-15 colon 40.8% | HT29 colon 74.6% | SNB-75 CNS 30.8% | SNB-19 CNS 92.4% | U251 CNS 94.3% | PC-3 prostate 78.8% | SK-MEL-5 melanoma 49% | UACC-62 melanoma 59.4% | LOX IMVI melanoma 48.9% | SK-MEL-28 melanoma 88.3%

COc1cc(NC(=O)C(C)C)ccc1C(=O)NC(=S)Nc1ccc(S(N)(=O)=O)cc1
inactive: HCT-15 colon 108% | HT29 colon 101% | SNB-75 CNS 95.5% | SNB-19 CNS 80.8% | U251 CNS 72% | PC-3 prostate 115% | SK-MEL-5 melanoma 114% | UACC-62 melanoma 96.2% | LOX IMVI melanoma 102% | SK-MEL-28 melanoma 114%

O=C(N/N=C/c1ccoc1)c1[nH]c2ccc(Br)cc2c1-c1ccccc1
active: HCT-15 colon -100% | HT29 colon -50.2% | SNB-75 CNS -79.6% | SNB-19 CNS -97.5% | U251 CNS -81.5% | PC-3 prostate -37.3% | SK-MEL-5 melanoma -97.2% | UACC-62 melanoma -99.6% | LOX IMVI melanoma -100% | SK-MEL-28 melanoma -93.7%

Cc1ccc(C(=O)Nc2ccc(-n3ccnc3)c(C(F)(F)F)c2)cc1C#Cc1cnc2cccnn12
inactive: HCT-15 colon 20.7% | HT29 colon 17.8% | SNB-19 CNS 36.4% | U251 CNS 33.6%
active: SNB-75 CNS -2.9% | PC-3 prostate -16.3% | SK-MEL-5 melanoma -55% | UACC-62 melanoma -15.1% | LOX IMVI melanoma 3.66% | SK-MEL-28 melanoma -10.8%

Fc1cccc(CNc2nc(SCCN3CCOCC3)nc3c2cnn3CC(Cl)c2ccc(Br)cc2)c1 (stereo not given)
active: HCT-15 colon -64.7% | HT29 colon -49.9% | SK-MEL-5 melanoma 3.78% | LOX IMVI melanoma 5.6%
inactive: SNB-75 CNS 42.3% | SNB-19 CNS 42.2% | U251 CNS 25.2% | PC-3 prostate 25.8% | UACC-62 melanoma 28.2% | SK-MEL-28 melanoma 46.8%

COc1c(B(O)O)cccc1-c1nc2ccc3cn[nH]c3c2c2c1CCCC2
inactive: HCT-15 colon 54.9% | HT29 colon 85.8% | SNB-19 CNS 54.9% | U251 CNS 48.1% | PC-3 prostate 60% | SK-MEL-5 melanoma 53.4% | UACC-62 melanoma 52.1% | LOX IMVI melanoma 41.3% | SK-MEL-28 melanoma 86.6%
active: SNB-75 CNS -17.7%

Cc1ccc(C2CC(c3ccc(NC(=O)Nc4ccccc4)cc3)=NN2c2ccc(S(N)(=O)=O)cc2)cc1 (stereo not given)
active: HCT-15 colon -68% | HT29 colon -62% | SNB-75 CNS -68.1% | SNB-19 CNS -99.8% | U251 CNS -96.1% | PC-3 prostate -59% | SK-MEL-5 melanoma -96.6% | UACC-62 melanoma -96.2% | LOX IMVI melanoma -100% | SK-MEL-28 melanoma -99.7%

O=C1Nc2cc(-c3ccc(NS(=O)(=O)c4ccc(-c5ccccc5)cc4)cc3)ccc2/C1=C/c1ccc[nH]1
active: HT29 colon 0.595%
inactive: HCT-15 colon 14.6% | SNB-75 CNS 53.2% | SNB-19 CNS 72.5% | U251 CNS 28.2% | PC-3 prostate 31.1% | SK-MEL-5 melanoma 46.2% | UACC-62 melanoma 55% | LOX IMVI melanoma 20.2% | SK-MEL-28 melanoma 52.1%

O=C(/C=C1\C(=O)N(Cc2ccccc2)c2ccccc21)c1cc2ccccc2oc1=O
inactive: HCT-15 colon 31.8% | HT29 colon 113% | SNB-75 CNS 88% | SNB-19 CNS 102% | U251 CNS 98.4% | PC-3 prostate 90.7% | SK-MEL-5 melanoma 90.2% | UACC-62 melanoma 79.5% | LOX IMVI melanoma 85.2% | SK-MEL-28 melanoma 92.1%

C=CC[n+]1cccc2c3ccccc3ccc21
inactive: HCT-15 colon 94.7% | HT29 colon 47.3% | SNB-75 CNS 49.8% | SNB-19 CNS 26.5% | U251 CNS 16.6% | PC-3 prostate 43.7% | UACC-62 melanoma 61% | LOX IMVI melanoma 61.8% | SK-MEL-28 melanoma 69%
active: SK-MEL-5 melanoma -39.8%

Cc1ccc2nc(SCc3ccccc3F)n(-c3ccccc3)c(=O)c2c1
inactive: HCT-15 colon 83.3% | HT29 colon 78.7% | SNB-75 CNS 156% | SNB-19 CNS 96.8% | U251 CNS 99.4% | PC-3 prostate 77.9% | SK-MEL-5 melanoma 93.9% | UACC-62 melanoma 74.3% | LOX IMVI melanoma 84.9% | SK-MEL-28 melanoma 100%

Cc1ccc(N=Nc2c(N)nn3c(-c4cc5cc(Br)ccc5oc4=O)ccnc23)cc1
inactive: HCT-15 colon 79.2% | HT29 colon 65% | SNB-75 CNS 61.3% | U251 CNS 13% | PC-3 prostate 88.3% | SK-MEL-5 melanoma 50.8% | UACC-62 melanoma 99.5% | LOX IMVI melanoma 51.8% | SK-MEL-28 melanoma 110%
active: SNB-19 CNS -13%

COc1ccc(C(=O)c2c(N)c(C#N)cn2-c2ccc([N+](=O)[O-])cc2)cc1
inactive: HCT-15 colon 104% | HT29 colon 102% | SNB-75 CNS 92.2% | SNB-19 CNS 100% | U251 CNS 111% | PC-3 prostate 109% | SK-MEL-5 melanoma 102% | UACC-62 melanoma 93.1% | LOX IMVI melanoma 96.3% | SK-MEL-28 melanoma 112%

N/C(=N\c1nc2ccccc2s1)NC(=O)Nc1ccccc1F
active: HT29 colon 5.46% | SNB-75 CNS -0.749% | SK-MEL-5 melanoma -0.0152%
inactive: HCT-15 colon 25.7% | SNB-19 CNS 28.9% | U251 CNS 11.2% | PC-3 prostate 33.3% | UACC-62 melanoma 25.3% | LOX IMVI melanoma 27% | SK-MEL-28 melanoma 57.3%

N#CC1=C(c2ccco2)Nc2c(c(-c3ccccc3)nn2-c2ccccc2)C12C(=O)Nc1ccc(Br)cc12 (stereo not given)
active: SNB-75 CNS -8.95% | U251 CNS 1.85%
inactive: HCT-15 colon 38.6% | HT29 colon 49.5% | SNB-19 CNS 60% | PC-3 prostate 24.1% | SK-MEL-5 melanoma 59% | UACC-62 melanoma 51.5% | LOX IMVI melanoma 21.3% | SK-MEL-28 melanoma 67.5%

COc1ccc2[nH]c(O)c(N=Nc3nc(-c4ccc(C#N)cc4)cs3)c2c1
inactive: HCT-15 colon 68% | HT29 colon 79.1% | SNB-19 CNS 77.2% | U251 CNS 15.2% | PC-3 prostate 85.7% | SK-MEL-5 melanoma 53.7% | UACC-62 melanoma 72.7% | LOX IMVI melanoma 37.6% | SK-MEL-28 melanoma 68.9%
active: SNB-75 CNS -3.1%
